LASV entry inh – blocks Lassa virus binding to or entry into cells. Lassa virus pseudotype entry inhibition, cell reporter. Potency, µM (highest dose often 37.9 µM), hits mostly inhibitors. actives 1.2% (n = 300,000); calls by dose curve; tested in HEK293 cells; note: nearly all actives have a fitted effect of over 50% in size
Shiga inhibitor – blocks Shiga toxin action in Vero cells | Vero cells, Shiga toxin protein synthesis inhibition reporter | inhibition, % at 38.7 µM | actives 9.2% (n = 290,000) | AID 2315; in the data active = inhibition mostly above about 28%, no sharp cut-off; inactive = mostly below about 43%
FMDV antiviral – antivirals against foot and mouth disease virus | FMDV antiviral cell-based qHTS | Potency, µM (highest dose often 57.9 µM), hits mostly inhibitors | actives 1.2% (n = 410,000) | AID 1159524; calls by dose curve; tested in HEK293T cells; note: read-out not given here; nearly all actives have a fitted effect of over 45% in size
HCV inh – inhibitors of hepatitis C virus infection. Huh7.5.1 HCVcc-Cre infection, luciferase reporter, 44 h. Potency, µM (titrated, usually from 41.8 µM), most hits filed as inhibitors. actives 3.4% (n = 340,000). AID 651820; active = well fitted inhibition curve with a large enough effect; inconclusive = small, poorly fitted or top-dose-only effect, or another doubt; inactive = no such curve, though single readings can be large or run the other way
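Cells (1,000/well) were plated 4 h before compound, then infected with HCVcc-Cre virus (~0.5 moi). After 44 h further culture, infection was read as luciferase luminescence following a 15 min substrate incubation at room temperature.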
CHX counter – counter-screen for Shiga toxin inhibitors: cycloheximide protein synthesis inhibition | cell reporter, cycloheximide protein synthesis inhibition counterscreen | actives 12% (n = 300,000) | max response, %; in the data active = max response mostly above about 13%, no sharp cut-off; inactive = mostly below about 14%; note: read at 38.3 µM for the half of the compounds with a filed dose
MARV entry inh – blocks Marburg virus binding to or entry into cells; Marburg virus pseudotyped entry inhibition, cell reporter; Potency, µM (highest dose often 37.8 µM), actives largely listed as inhibitors; actives 1.8% (n = 300,000); calls by dose curve; tested in HEK293 cells
Large screens that a line does not name were inactive. Shown are actives, neighbours in structure and some others; about 13% of the full set was active somewhere.

O=C1C=C(NCCN2CCOCC2)C(=O)c2cnccc21	LASV entry inh inconclusive, HCV inh inconclusive, MARV entry inh 2.9µM (no result: FMDV antiviral)
CCOc1ccc(NS(=O)(=O)c2ccc(C(=O)N(C)Cc3cccc(OC)c3OC)cc2)cc1	LASV entry inh inconclusive, HCV inh 12.6µM, MARV entry inh inconclusive
CCN(Cc1ccccc1)Cc1ccc(OCc2ccccc2)c(OC)c1	none (no result: LASV entry inh, MARV entry inh)
CSc1ccc(/C=C/C(=O)NC(=O)c2ccccc2O)cc1	CHX counter 9.6 (no result: LASV entry inh, MARV entry inh)
Cc1ccc(N2C(=O)c3cccc4cccc(c34)C2=O)cc1	MARV entry inh inconclusive
Cc1ccc(/C=N/n2cnc3sc(-c4ccccc4)cc3c2=O)o1	Shiga inhibitor 46.5, CHX counter 23.5
Cc1ccc2c(CC(=O)Nc3ccc(S(=O)(=O)N4CCC(C)CC4)cc3)coc2c1	none (no result: Shiga inhibitor, HCV inh, CHX counter)
COc1ccc(NS(=O)(=O)c2ccc(C)c(NC(=O)NC3CCCCC3)c2)cc1	LASV entry inh 10µM, HCV inh inconclusive, MARV entry inh inconclusive
Cc1ccc(NC(=O)c2cccnc2)cc1S(=O)(=O)N(C)C	none
CCSc1nc(-c2ccc(OC)cc2)ccc1C#N	HCV inh 10µM
Cc1cccc(N(Cc2ccccc2)C(=O)CCl)c1	FMDV antiviral 13µM, HCV inh 4µM, MARV entry inh inconclusive
CN(C(=O)c1ccc(NC(=O)c2ccco2)cc1)c1ccccc1	Shiga inhibitor 77, CHX counter 35 (no result: LASV entry inh, MARV entry inh)
COCCNC(=O)c1c(CSc2ccc(Cl)cc2)noc1C(=O)NCc1ccccc1	HCV inh inconclusive (no result: LASV entry inh, Shiga inhibitor, CHX counter, MARV entry inh)
O=C1c2ccccc2C(=O)N1CCC1=CCCCC1	Shiga inhibitor 89, CHX counter 41
CCCCNC(=O)CNC(=O)c1nn(-c2ccc(OC)cc2OC)c(=O)c2ccccc12	none (no result: LASV entry inh, MARV entry inh)
CCC1(CC)C(=O)NC(=O)N(c2ccccc2)C1=O	none (no result: LASV entry inh, Shiga inhibitor, CHX counter, MARV entry inh)
O=[N+]([O-])c1ccc(N2CCN(Cc3ccccc3)CC2)c2c1no[n+]2[O-]	FMDV antiviral 28.2µM (no result: LASV entry inh, Shiga inhibitor, HCV inh, CHX counter, MARV entry inh)
CC(=O)Nc1c(-c2ccc3ccccc3c2)nc2ccccn12	Shiga inhibitor 103.5, CHX counter 20.6 (no result: LASV entry inh, MARV entry inh)
CN(C)C1CCN(CCCOc2ccc(-c3ccc(C#N)cc3)cc2)C1 (stereo unspecified)	CHX counter 30.7 (no result: LASV entry inh, FMDV antiviral, HCV inh, MARV entry inh)
Cc1csc(NC(=O)c2cccnc2)n1	none (no result: LASV entry inh, MARV entry inh)
CCN(CC)CCNC(=O)c1cc(-c2ccc(Br)s2)nc2ccccc12	LASV entry inh inconclusive, HCV inh 12.6µM, MARV entry inh inconclusive
CC1(C)Cc2c(cnn2-c2ccccc2)C(=O)/C1=N\NC(=O)c1ccccc1O	HCV inh inconclusive, CHX counter 16
CN(C)C=C1C(=O)N(C2CCCCC2)C(=O)N(C2CCCCC2)C1=O	LASV entry inh inconclusive, FMDV antiviral 18µM
Cc1ccc(Nc2nc(C)cc(C)n2)c(Br)c1	HCV inh inconclusive
C/C(=C\C(=S)Nc1ccccc1)Nc1cccc2ccccc12	Shiga inhibitor 68, HCV inh inconclusive, CHX counter 41, MARV entry inh inconclusive
CCc1cc(=O)oc2cc(C)cc(OCC(=O)NCCN3CCOCC3)c12	none (no result: LASV entry inh, MARV entry inh)
CCOC(=O)/C(=C\c1cccnc1)C(=O)c1cc(C(C)=O)c(Nc2ccccc2)s1	LASV entry inh inconclusive, FMDV antiviral 3.98µM, HCV inh inconclusive, MARV entry inh inconclusive
CC(C)NC(=S)N/N=C/c1cccnc1	LASV entry inh inconclusive, MARV entry inh inconclusive
Cc1ccc(C)c(NC(=O)COC(=O)CCNC(=O)c2ccco2)c1	none (no result: LASV entry inh, Shiga inhibitor, CHX counter, MARV entry inh)
Cc1cccc(S(=O)(=O)c2c(N)n(/N=C/c3ccccc3)c3nc4ccccc4nc23)c1	MARV entry inh inconclusive
COc1ccc(-c2nn(-c3ccccc3)cc2CNC(=O)c2cccc([N+](=O)[O-])c2)cc1	HCV inh inconclusive, CHX counter 15.1
CCCSc1nnc2c(n1)OC(c1ccc(Br)s1)Nc1ccccc1-2 (stereo unspecified)	MARV entry inh inconclusive (no result: Shiga inhibitor, HCV inh, CHX counter)
CCOc1ccccc1NC(=O)CSc1nc2c(oc3ccccc32)c(=O)n1Cc1ccco1	MARV entry inh inconclusive (no result: LASV entry inh, Shiga inhibitor, HCV inh, CHX counter)
COc1ccccc1Nc1nnc(SCc2nnc(-c3cc(OC)c(OC)c(OC)c3)o2)s1	HCV inh inconclusive, MARV entry inh inconclusive
COc1cnc(-c2ccccn2)nc1Sc1ccc(F)cc1	LASV entry inh inconclusive, HCV inh 0.56µM, MARV entry inh inconclusive
O=C(CSc1ccc(Cl)cc1)Nc1cccc(-c2nc3ncccc3o2)c1	LASV entry inh inconclusive, FMDV antiviral 14µM, MARV entry inh inconclusive
CCN1CCCC1CNC(=O)Cn1cnc2sc(C)c(S(=O)(=O)N3CCC(C)CC3)c2c1=O (stereo unspecified)	HCV inh inconclusive, MARV entry inh inconclusive

Bioassay records: PubChem, National Center for Advancing Translational Sciences (NCATS)
